Reference: PMC5540273 (PLoS ONE, 2017)

Key:
Conditions in all cases: concentration: 1 μM,replicates: in singlicate; n = 1
DYRK1B = system: DYRK1B
DYRK2 = system: DYRK2
EGFR = system: EGFR
EIF2AK1 = system: EIF2AK1
EPHA1 = system: EPHA1
EPHA2 = system: EPHA2
EPHA3 = system: EPHA3
EPHA4 = system: EPHA4
EPHA5 = system: EPHA5
EPHA6 = system: EPHA6
EPHA7 = system: EPHA7
EPHA8 = system: EPHA8
EPHB1 = system: EPHB1
EPHB2 = system: EPHB2
EPHB3 = system: EPHB3
EPHB4 = system: EPHB4
EPHB6 = system: EPHB6
ERBB2 = system: ERBB2
ERBB3 = system: ERBB3
ERBB4 = system: ERBB4
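Note: KINOMEscan kinase panel screen.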

Row | SMILES | %Inh (DYRK1B) | %Inh (DYRK2) | %Inh (EGFR) | %Inh (EIF2AK1) | %Inh (EPHA1) | %Inh (EPHA2) | %Inh (EPHA3) | %Inh (EPHA4) | %Inh (EPHA5) | %Inh (EPHA6) | %Inh (EPHA7) | %Inh (EPHA8) | %Inh (EPHB1) | %Inh (EPHB2) | %Inh (EPHB3) | %Inh (EPHB4) | %Inh (EPHB6) | %Inh (ERBB2) | %Inh (ERBB3) | %Inh (ERBB4)
1 | CC(=O)Nc1nc2cnc(Nc3cc(NC(=O)c4cccc(CC(C)(C)C#N)c4)ccc3C)nc2s1 | 31% | 0% | 0% | 30% | 0% | 84% | 65% | 54% | 21% | 38% | 4% | 72% | 11% | 55% | 13% | 37% | 61% | 42% | 9% | 0%
2 | C[C@@H]1CNc2c(sc3ccc4nc(-c5ccncc5)ccc4c23)C(=O)N1 | 88% | 18% | 0% | 12% | 7% | 0% | 0% | 15% | 1% | 11% | 0% | 0% | 0% | 0% | 20% | 17% | 18% | 14% | 10% | 0%
3 | CCn1c(-c2nonc2N)nc2cncc(Br)c21 [SB-738004] | 29% | 73% | 15% | 0% | 0% | 41% | 29% | 16% | 0% | 4% | 0% | 0% | 0% | 12% | 0% | 13% | 29% | 60% | 43% | 11%
4 | COc1cc2ncn(-c3cc(OCC4CCCCC4)c(C(N)=O)s3)c2cc1OC [GSK204559] | 11% | 33% | 38% | 1% | 3% | 4% | 14% | 10% | 0% | 11% | 17% | 29% | 10% | 0% | 21% | 8% | 64% | 0% | 0% | 0%
5 | C[C@@H]1CNc2c(sc3ccc4nc(-c5ccc(O)cc5)ccc4c23)C(=O)N1 | 98.1% | 24% | 11% | 0% | 0% | 0% | 14% | 0% | 11% | 5% | 0% | 0% | 5% | 12% | 0% | 0% | 9% | 26% | 0% | 6%
6 | Cl.Nc1n[nH]c2cc(-c3ccccn3)ccc12 [GSK2189892] | 10% | 22% | 38% | 0% | 7% | 23% | 0% | 1% | 0% | 0% | 0% | 0% | 4% | 0% | 4% | 0% | 18% | 9% | 0% | 0%
7 | O=C(Nc1cccc(Oc2ccc3nccn3n2)c1)Nc1cccc(C(F)(F)F)c1 | 26% | 8% | 23% | 0% | 21% | 75% | 8% | 51% | 11% | 15% | 0% | 92.6% | 3% | 39% | 11% | 16% | 40% | 22% | 45% | 0%
8 | O=C1NCCc2[nH]c(-c3ccncc3)cc21 | 97.6% | 97.1% | 0% | 0% | 2% | 0% | 0% | 30% | 31% | 41% | 0% | 0% | 0% | 12% | 44% | 17% | 8% | 0% | 21% | 0%
9 | C[C@@H]1CCN(C(=O)N2CCCC2)C[C@@H]1N(C)c1ncnc2[nH]ccc12 | 0% | 0% | 0% | 23% | 1% | 0% | 0% | 16% | 8% | 20% | 0% | 0% | 0% | 5% | 26% | 0% | 34% | 10% | 0% | 7%
10 | Nc1nccc(-c2ccc3c(N)n[nH]c3c2)n1 [GSK1034945] | 75% | 93.1% | 24% | 4% | 11% | 0% | 0% | 0% | 0% | 0% | 6% | 13% | 30% | 19% | 16% | 6% | 2% | 6% | 0% | 25%
